# Experimental data taken from PMC7862700, “An all-to-all approach to the identification of sequence-specific readers for epigenetic DNA modifications on cytosine”.
# Legend:
# Assay in all cases: DAPPL (digital affinity profiling via proximity ligation, sequencing); 10 mM Tris-HCl pH 7.5, 50 mM NaCl, 1 mM DTT, 4% glycerol, room temperature, 30 min; GST-TFs on glutathione beads, 16-mer random dsDNA library, 0.1% formaldehyde crosslink after washing; high values mean tight binding
# FEV = target: T1, FEV (Homo sapiens, UniProt Q99581 1-238); conditions: protein: recombinant; tags: N-terminal GST; dsDNA, one strand shown
# T1 sequence: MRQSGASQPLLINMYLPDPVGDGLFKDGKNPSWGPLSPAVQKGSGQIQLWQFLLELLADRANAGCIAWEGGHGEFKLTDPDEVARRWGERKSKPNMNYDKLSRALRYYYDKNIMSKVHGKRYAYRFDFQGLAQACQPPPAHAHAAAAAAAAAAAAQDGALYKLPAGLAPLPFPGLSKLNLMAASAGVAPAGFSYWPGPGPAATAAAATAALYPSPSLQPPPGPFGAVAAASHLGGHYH
# Procedure, shortened: (§1)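 Binding signal is each hexamer's read frequency for a factor divided by its frequency in the tag-only sample. The factors were GST-fused human transcription factors from yeast, captured on glutathione beads, DNA-barcoded and pooled with that sample. Pools were incubated with 200 nmole of a random double-stranded 16-mer DNA library in Tris/NaCl/DTT/glycerol buffer at room temperature for 30 min, then washed, crosslinked with 0.1% formaldehyde, proximity-ligated with BsaI/T4 ligase (1 h, 37 °C), PCR-amplified and sequenced on an Illumina NextSeq500.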
# ETV5 = ETV5 (Homo sapiens, UniProt P41161 1-510); conditions: protein: recombinant; tags: N-terminal GST; dsDNA, one strand shown
# Procedure, shortened: as §1
# HSF1 = HSF1 (Homo sapiens, UniProt Q00613 1-529); conditions: protein: recombinant; tags: N-terminal GST; chain copies: 3; dsDNA, one strand shown
# Procedure, shortened: as §1
# SPIC = target: T2, SPIC (Homo sapiens, UniProt Q8N5J4 1-248); conditions: protein: recombinant; tags: N-terminal GST; dsDNA, one strand shown
# T2 sequence: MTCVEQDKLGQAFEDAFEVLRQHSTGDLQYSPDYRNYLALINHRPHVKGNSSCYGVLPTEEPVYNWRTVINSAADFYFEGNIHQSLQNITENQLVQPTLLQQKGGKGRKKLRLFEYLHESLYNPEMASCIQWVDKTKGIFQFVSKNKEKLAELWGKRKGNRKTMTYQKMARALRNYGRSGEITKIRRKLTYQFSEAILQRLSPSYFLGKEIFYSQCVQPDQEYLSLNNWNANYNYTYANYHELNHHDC
# Procedure, shortened: as §1
# ELF4 = ELF4 (Homo sapiens, UniProt Q99607 1-663); conditions: protein: recombinant; tags: N-terminal GST; dsDNA, one strand shown
# Procedure, shortened: as §1
# ELK4 = target: T3, ELK4 (Homo sapiens, UniProt P28324-2 1-405); conditions: protein: recombinant; tags: N-terminal GST; dsDNA, one strand shown
# T3 sequence: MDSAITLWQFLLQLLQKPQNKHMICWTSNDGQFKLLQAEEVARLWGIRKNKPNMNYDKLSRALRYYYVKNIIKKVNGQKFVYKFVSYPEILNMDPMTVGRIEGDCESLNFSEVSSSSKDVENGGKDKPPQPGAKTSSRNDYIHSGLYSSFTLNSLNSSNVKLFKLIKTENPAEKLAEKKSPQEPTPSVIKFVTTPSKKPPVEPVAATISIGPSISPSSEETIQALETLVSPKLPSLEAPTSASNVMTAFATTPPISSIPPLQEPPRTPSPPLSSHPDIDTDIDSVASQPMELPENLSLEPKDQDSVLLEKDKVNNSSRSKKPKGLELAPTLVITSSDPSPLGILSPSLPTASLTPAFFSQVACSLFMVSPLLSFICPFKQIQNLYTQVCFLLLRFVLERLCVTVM
# Procedure, shortened: as §1
# ETV2 = target: T4, ETV2 (Homo sapiens, UniProt O00321 1-342); conditions: protein: recombinant; tags: N-terminal GST; dsDNA, one strand shown
# T4 sequence: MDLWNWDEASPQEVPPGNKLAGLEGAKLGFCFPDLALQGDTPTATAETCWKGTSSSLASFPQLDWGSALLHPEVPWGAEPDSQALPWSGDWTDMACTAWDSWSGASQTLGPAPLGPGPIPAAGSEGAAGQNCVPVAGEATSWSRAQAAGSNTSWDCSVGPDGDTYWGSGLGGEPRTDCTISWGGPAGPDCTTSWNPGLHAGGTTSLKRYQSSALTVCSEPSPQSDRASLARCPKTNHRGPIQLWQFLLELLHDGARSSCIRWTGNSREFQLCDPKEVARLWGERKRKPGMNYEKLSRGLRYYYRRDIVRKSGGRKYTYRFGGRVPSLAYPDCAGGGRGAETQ
# Procedure, shortened: as §1
# ELF3 = target: T5, ELF3 (Homo sapiens, UniProt P78545 1-371); conditions: protein: recombinant; tags: N-terminal GST; dsDNA, one strand shown
# T5 sequence: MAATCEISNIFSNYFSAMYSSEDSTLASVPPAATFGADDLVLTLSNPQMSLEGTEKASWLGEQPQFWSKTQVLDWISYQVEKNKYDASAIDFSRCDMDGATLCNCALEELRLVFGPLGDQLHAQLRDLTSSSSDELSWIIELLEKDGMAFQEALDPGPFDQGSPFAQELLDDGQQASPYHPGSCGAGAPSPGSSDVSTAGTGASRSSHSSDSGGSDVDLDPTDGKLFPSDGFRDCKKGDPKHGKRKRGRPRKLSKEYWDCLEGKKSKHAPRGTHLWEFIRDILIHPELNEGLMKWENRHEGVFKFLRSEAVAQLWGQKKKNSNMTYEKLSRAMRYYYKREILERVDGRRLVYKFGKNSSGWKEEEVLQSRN
# Procedure, shortened: as §1
# CRX = CRX (Homo sapiens, UniProt O43186 1-299); conditions: protein: recombinant; tags: N-terminal GST; dsDNA, one strand shown
# Procedure, shortened: as §1
# ETV1 = ETV1 (Homo sapiens, UniProt P50549 1-477); conditions: protein: recombinant; tags: N-terminal GST; dsDNA, one strand shown
# Procedure, shortened: as §1
# ERF = target: T6, ERF (Homo sapiens, UniProt P50548 1-548); conditions: protein: recombinant; tags: N-terminal GST; dsDNA, one strand shown
# T6 sequence: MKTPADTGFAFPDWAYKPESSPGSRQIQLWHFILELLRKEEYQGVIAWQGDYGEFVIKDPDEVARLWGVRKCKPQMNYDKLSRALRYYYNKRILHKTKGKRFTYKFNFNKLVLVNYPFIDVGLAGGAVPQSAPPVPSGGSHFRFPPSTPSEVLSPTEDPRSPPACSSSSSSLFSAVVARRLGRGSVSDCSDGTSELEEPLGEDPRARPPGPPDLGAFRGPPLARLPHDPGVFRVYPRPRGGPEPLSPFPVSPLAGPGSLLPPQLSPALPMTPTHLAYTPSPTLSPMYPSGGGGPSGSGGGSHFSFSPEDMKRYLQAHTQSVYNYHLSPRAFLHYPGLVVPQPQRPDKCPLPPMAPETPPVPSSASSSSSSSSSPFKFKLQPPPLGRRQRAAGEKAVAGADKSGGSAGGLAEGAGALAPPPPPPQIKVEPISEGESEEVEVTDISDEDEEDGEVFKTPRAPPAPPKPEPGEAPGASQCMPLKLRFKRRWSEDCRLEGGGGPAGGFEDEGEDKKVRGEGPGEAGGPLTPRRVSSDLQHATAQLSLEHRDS
# Procedure, shortened: as §1
# ETV3L = target: T7, ETV3L (Homo sapiens, UniProt Q6ZN32 1-361); conditions: protein: recombinant; tags: N-terminal GST; dsDNA, one strand shown
# T7 sequence: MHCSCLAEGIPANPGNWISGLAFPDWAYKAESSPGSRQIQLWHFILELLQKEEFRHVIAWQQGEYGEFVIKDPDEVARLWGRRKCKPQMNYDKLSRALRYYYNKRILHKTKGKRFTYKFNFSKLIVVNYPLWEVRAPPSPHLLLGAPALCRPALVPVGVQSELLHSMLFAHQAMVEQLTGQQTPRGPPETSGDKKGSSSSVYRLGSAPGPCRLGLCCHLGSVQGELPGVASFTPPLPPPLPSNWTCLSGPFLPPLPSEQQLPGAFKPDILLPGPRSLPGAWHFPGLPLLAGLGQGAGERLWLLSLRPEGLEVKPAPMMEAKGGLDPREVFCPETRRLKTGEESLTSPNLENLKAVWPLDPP
# Procedure, shortened: as §1
# ETS2 = target: T8, ETS2 (Homo sapiens, UniProt P15036 1-469); conditions: protein: recombinant; tags: N-terminal GST; dsDNA, one strand shown
# T8 sequence: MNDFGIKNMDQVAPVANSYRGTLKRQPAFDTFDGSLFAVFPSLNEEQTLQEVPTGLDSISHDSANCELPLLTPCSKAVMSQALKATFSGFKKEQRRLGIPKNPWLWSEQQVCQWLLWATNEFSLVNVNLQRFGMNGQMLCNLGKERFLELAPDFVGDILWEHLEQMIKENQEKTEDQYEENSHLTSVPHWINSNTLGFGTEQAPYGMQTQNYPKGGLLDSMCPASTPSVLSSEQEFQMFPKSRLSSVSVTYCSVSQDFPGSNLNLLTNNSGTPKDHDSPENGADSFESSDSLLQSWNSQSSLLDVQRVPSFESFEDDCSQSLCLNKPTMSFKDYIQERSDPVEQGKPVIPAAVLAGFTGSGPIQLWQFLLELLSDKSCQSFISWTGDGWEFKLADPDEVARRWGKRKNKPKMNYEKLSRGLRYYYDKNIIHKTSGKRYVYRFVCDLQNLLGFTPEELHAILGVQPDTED
# Procedure, shortened: as §1
# SPDEF = target: T9, SPDEF (Homo sapiens, UniProt O95238 1-335); conditions: protein: recombinant; tags: N-terminal GST; dsDNA, one strand shown
# T9 sequence: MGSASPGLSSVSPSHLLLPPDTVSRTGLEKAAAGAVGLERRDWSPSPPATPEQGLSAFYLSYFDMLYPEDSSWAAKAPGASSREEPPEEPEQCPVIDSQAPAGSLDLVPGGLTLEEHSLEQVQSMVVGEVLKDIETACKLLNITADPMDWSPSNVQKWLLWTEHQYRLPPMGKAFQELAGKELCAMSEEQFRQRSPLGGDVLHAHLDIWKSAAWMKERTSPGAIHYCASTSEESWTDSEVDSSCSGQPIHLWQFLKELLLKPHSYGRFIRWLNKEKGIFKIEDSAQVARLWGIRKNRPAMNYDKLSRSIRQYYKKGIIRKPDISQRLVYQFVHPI
# Procedure, shortened: as §1
# ETV7 = target: T10, ETV7 (Homo sapiens, UniProt Q9Y603 1-341); conditions: protein: recombinant; tags: N-terminal GST; dsDNA, one strand shown
# T10 sequence: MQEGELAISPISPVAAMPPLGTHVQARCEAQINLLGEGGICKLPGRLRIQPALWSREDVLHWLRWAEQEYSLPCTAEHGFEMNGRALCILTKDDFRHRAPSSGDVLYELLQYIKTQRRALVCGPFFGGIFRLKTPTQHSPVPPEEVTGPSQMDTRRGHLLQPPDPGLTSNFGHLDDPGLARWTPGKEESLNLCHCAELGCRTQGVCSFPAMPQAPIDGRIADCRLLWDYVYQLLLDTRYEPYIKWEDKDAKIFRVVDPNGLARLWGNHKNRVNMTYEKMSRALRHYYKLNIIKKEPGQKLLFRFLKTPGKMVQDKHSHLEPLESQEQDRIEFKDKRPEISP
# Procedure, shortened: as §1
# ELF5 = target: T11, ELF5 (Homo sapiens, UniProt Q9UKW6-2 1-255); conditions: protein: recombinant; tags: N-terminal GST; dsDNA, one strand shown
# T11 sequence: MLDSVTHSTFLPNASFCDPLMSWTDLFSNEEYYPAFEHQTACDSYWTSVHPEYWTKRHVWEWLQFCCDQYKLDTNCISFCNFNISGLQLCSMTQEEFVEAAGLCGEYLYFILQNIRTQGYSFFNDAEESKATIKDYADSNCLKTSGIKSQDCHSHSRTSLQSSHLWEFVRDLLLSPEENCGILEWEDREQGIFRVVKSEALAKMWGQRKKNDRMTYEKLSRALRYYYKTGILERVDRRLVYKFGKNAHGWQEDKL
# Procedure, shortened: as §1
# ETV3 = target: T12, ETV3 (Homo sapiens, UniProt P41162-2 1-143); conditions: protein: recombinant; tags: N-terminal GST; dsDNA, one strand shown
# T12 sequence: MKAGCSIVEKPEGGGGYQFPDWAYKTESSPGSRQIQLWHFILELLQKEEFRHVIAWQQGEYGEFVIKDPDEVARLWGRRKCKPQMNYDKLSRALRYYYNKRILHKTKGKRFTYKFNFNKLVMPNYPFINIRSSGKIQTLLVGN
# Procedure, shortened: as §1
# ETV6 = ETV6 (Homo sapiens, UniProt P41212 1-452); conditions: protein: recombinant; tags: N-terminal GST; dsDNA, one strand shown
# Procedure, shortened: as §1
# Sequence of HSF1 (Q00613 whole entry): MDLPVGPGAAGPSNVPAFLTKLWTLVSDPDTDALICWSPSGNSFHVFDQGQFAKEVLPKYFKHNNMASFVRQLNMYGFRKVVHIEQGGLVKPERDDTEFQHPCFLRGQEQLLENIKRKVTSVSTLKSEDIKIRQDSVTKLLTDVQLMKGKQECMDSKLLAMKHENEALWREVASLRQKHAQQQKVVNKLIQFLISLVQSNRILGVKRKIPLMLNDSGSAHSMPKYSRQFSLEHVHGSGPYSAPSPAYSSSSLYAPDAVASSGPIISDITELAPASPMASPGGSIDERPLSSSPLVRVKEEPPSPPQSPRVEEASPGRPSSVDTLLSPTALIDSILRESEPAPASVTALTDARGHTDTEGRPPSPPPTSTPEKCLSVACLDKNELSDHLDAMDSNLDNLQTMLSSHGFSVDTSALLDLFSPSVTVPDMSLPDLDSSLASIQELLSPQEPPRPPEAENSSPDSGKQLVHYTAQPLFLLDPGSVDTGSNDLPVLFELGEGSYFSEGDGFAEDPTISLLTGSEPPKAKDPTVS
# Sequence of ELF4 (Q99607 whole entry): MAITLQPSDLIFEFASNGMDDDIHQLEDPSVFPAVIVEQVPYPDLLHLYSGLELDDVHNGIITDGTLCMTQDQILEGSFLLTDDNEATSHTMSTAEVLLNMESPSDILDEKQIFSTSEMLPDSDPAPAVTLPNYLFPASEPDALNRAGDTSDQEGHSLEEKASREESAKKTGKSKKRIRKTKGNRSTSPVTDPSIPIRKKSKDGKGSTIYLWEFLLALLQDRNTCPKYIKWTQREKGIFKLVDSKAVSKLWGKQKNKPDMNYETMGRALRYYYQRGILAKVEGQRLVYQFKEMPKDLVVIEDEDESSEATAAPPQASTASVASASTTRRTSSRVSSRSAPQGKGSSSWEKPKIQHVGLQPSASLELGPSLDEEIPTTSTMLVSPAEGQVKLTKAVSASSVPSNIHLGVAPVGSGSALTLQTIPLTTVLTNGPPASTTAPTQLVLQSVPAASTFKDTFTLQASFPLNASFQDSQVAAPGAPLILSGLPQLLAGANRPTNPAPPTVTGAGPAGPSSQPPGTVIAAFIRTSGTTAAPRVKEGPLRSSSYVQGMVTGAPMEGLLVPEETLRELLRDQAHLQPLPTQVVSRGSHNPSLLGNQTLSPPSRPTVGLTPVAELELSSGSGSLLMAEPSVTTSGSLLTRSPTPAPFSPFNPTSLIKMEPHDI
# Sequence of CRX (O43186 whole entry): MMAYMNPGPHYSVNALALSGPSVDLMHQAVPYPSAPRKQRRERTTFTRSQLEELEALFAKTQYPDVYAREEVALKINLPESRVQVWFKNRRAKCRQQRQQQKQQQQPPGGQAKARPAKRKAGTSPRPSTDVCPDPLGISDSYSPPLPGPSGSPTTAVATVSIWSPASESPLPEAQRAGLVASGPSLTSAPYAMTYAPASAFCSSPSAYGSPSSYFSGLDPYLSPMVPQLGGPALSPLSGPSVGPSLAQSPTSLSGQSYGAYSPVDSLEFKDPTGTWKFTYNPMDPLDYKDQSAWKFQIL
# Sequence of ETV6 (P41212 whole entry): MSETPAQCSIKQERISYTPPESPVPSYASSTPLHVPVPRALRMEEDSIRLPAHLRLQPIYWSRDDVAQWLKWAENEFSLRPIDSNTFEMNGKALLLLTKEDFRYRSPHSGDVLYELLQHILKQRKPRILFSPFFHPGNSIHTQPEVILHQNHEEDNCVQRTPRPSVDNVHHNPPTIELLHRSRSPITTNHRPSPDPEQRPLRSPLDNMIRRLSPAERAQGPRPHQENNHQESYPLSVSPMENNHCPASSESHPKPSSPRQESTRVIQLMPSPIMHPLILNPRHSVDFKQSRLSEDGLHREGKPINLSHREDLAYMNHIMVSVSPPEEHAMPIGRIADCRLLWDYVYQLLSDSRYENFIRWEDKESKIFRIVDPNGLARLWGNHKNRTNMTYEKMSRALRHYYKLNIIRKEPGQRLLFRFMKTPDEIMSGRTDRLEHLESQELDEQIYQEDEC
# Sequence of ETV5 (P41161 whole entry): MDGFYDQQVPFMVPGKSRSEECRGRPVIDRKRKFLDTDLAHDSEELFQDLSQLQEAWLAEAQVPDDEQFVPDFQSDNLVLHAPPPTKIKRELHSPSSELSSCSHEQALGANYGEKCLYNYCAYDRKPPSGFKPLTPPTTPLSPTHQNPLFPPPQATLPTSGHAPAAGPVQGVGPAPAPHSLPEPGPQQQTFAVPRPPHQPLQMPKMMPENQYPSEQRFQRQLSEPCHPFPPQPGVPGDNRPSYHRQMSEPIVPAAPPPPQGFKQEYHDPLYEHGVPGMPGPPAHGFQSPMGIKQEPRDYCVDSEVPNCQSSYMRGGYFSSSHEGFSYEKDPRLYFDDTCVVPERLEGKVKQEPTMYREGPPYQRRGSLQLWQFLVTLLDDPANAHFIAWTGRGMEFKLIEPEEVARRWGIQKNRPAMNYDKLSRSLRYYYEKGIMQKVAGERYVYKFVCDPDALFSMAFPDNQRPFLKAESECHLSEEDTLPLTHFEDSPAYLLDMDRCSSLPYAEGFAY
# Sequence of ETV1 (P50549 whole entry): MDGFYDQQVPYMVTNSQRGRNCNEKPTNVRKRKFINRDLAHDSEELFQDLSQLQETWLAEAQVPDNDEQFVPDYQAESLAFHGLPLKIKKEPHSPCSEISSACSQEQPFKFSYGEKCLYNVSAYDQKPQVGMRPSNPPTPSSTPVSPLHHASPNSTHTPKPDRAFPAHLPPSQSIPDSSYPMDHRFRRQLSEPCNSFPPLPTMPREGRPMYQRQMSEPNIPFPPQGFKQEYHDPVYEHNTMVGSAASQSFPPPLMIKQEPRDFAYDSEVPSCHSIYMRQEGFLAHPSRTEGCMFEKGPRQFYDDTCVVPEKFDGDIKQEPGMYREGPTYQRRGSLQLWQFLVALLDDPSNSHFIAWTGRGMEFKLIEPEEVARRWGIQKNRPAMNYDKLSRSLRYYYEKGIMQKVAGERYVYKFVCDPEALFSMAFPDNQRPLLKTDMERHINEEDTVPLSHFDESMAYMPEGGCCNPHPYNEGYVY
sequence,measurement,setting,value
TAGTTA,binding signal,FEV,"1.07 fold enrichment (6-mer frequency, TF over GST control)"
same,binding signal,ETV5,"1.19 fold enrichment (6-mer frequency, TF over GST control)"
same,binding signal,HSF1,"1.26 fold enrichment (6-mer frequency, TF over GST control)"
same,binding signal,SPIC,"1.11 fold enrichment (6-mer frequency, TF over GST control)"
same,binding signal,ELF4,"1.15 fold enrichment (6-mer frequency, TF over GST control)"
same,binding signal,ELK4,"1.26 fold enrichment (6-mer frequency, TF over GST control)"
same,binding signal,ETV2,"1.09 fold enrichment (6-mer frequency, TF over GST control)"
same,binding signal,ELF3,"1.29 fold enrichment (6-mer frequency, TF over GST control)"
same,binding signal,CRX,"1.54 fold enrichment (6-mer frequency, TF over GST control)"
same,binding signal,ETV1,"1.05 fold enrichment (6-mer frequency, TF over GST control)"
same,binding signal,ERF,"1.18 fold enrichment (6-mer frequency, TF over GST control)"
same,binding signal,ETV3L,"1.1 fold enrichment (6-mer frequency, TF over GST control)"
same,binding signal,ETS2,"1.12 fold enrichment (6-mer frequency, TF over GST control)"
same,binding signal,SPDEF,"1.06 fold enrichment (6-mer frequency, TF over GST control)"
same,binding signal,ETV7,"1.1 fold enrichment (6-mer frequency, TF over GST control)"
same,binding signal,ELF5,"1.06 fold enrichment (6-mer frequency, TF over GST control)"
same,binding signal,ETV3,"1.12 fold enrichment (6-mer frequency, TF over GST control)"
same,binding signal,ETV6,"1.16 fold enrichment (6-mer frequency, TF over GST control)"
